This is a sample that favours compounds with a hit; in the whole collection about 1.3% have one here.
HTT promoter inh: HTT promoter inhibition. HEK293 HTT promoter firefly luciferase reporter, 24 h. Potency, µM (highest dose often 57.5 µM), without a hit: at the top dose activity change, negative = inhibition, hits mostly inhibitors. 48,000 compounds, 0.93% hits; also: nearly all actives have a fitted effect of over 50% in size
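HEK293 cells carrying firefly luciferase reporters were seeded at 2,500 per well in Opti-MEM and cultured for 24 h. They were then treated with compounds at up to 57.5 uM final for 24 h at 37 degrees C before Dual-Glo luminescence readout.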
HTT-AS act: activates huntingtin-antisense promoter activity | Potency, µM (titrated, usually from 57.5 µM), without a hit: at the top dose activity change, positive = activation, hits mostly activators | 48,000 compounds, 0.24% hits | AID 1508624 | HEK293 HTT-AS promoter firefly luciferase reporter, 24 h; response scale: percent change from vehicle, -100% = no light; also: nearly all actives have a fitted effect of over 55% in size
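Quantitative HTS used concentration series of up to 57.5 uM final on HEK293 luciferase reporter cells, 24 h at 37 degrees C. Readout was Dual-Glo firefly luminescence.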
FH mod: Identification of activators of human fumarate hydratase by quantitative high-throughput screening; Potency, µM (titrated, usually from 79.9 µM), without a hit: at the highest dose activity change, negative = inhibition, usual class: inhibitors; Fumarate hydratase, mitochondrial (Homo sapiens), P07954; 54,000 compounds, 0.22% hits; FH coupled MDH/diaphorase resazurin fluorescence, 15 min; also: % is scaled to controls: 0 for no effect and ±100 for the full control effect; the screen sought activators but most active calls are inhibition curves; nearly all actives have a fitted effect of over 45% in size
Target sequence (P07954 whole entry, looked up): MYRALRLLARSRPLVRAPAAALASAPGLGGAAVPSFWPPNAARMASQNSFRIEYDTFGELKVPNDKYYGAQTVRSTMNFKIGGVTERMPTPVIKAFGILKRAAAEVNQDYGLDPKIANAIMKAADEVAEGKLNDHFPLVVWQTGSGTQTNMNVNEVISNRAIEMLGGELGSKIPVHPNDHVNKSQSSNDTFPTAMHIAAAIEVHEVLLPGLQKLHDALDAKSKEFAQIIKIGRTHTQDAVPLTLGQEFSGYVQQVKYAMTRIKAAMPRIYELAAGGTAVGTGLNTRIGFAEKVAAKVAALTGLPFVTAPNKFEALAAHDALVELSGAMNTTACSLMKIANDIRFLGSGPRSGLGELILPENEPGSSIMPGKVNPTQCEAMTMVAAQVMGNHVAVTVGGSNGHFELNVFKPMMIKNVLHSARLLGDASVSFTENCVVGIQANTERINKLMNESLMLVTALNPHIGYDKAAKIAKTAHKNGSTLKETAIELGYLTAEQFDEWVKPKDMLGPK
Active calls of the source: *; ? = inconclusive; . = no result given; ! = a repeat was not active; [ ] = remark or other dose. Calls follow the shape of the dose curve; as a rule, active = well fitted curve in the direction sought with a large enough effect; inconclusive = small, poorly fitted or top-dose-only effect, or another doubt; inactive = no such curve, though single readings can be large; an effect the other way counts as inactive or inconclusive. Potency is read from the fitted curve at half-maximal effect.

SMILES | HTT promoter inh | HTT-AS act | FH mod
O=C(OCC(O)CO[C@@H]1O[C@H](C(=O)O)[C@@H](O)[C@H](O)[C@H]1O)c1ccccc1 (stereo partly specified) | . | . | -1%[53.3 µM]
Cc1ccc(-n2nc3c(=O)n(C(C)C(=O)NCc4ccccc4C)nc(C)c3c2C)cc1 (stereo unspecified) | ? | -43% | -13%
COc1ccccc1C(=O)OCc1cc(=O)n2c(C)csc2n1 | 59% | 11µM* | 14%
Cc1ccc(C)c(N2CCN(S(=O)(=O)c3cc(C(=O)Nc4ccc(Oc5ccccc5)cc4)ccc3F)CC2)c1 | 2µM* | -41% | 2%
CC[C@H]1OC(=O)[C@](C)(F)C(=O)[C@H](C)[C@@H](O[C@@H]2O[C@H](C)C[C@H](N(C)C)[C@H]2O)[C@](C)(OC)C[C@@H](C)C(=O)[C@@H](C)[C@H]2N(CCCCn3cc(-c4cccc(N)c4)nn3)C(=O)O[C@]12C | . | . | 12%
COc1cccc(C(=O)Nc2ccc(-c3nc4ccc(C)cc4s3)cc2)c1OC | 1% | -3% | 3%
C[C@]1(O)CC[C@@H]2C(C(=O)O)=CO[C@@H](O[C@@H]3O[C@H](COC(=O)/C=C/c4ccc(O)c(O)c4)[C@@H](O)[C@H](O)[C@H]3O)[C@@H]21 | . | . | -1%[53.3 µM]
Cc1ccc(CNC(=O)c2ccc3nc(N4CCCCC4)sc3c2)cc1 | ? | -37% | -1%
CCCN(CCc1ccsc1)C1CCc2c(O)cccc2C1 (stereo unspecified) | . | . | 1%
COc1cc(/C=C(\C#N)C(=O)c2ccc(O)c(O)c2)cc(I)c1O | . | . | 7.9µM*
COc1ccc(CCNS(=O)(=O)c2ccc3c(c2)CC(C)N3C(=O)C2CCC2)cc1OC (stereo unspecified) | ? | -24% | 0%
Cc1ccc(Cn2c(C)c3cnn(CC(=O)N4CCN(c5ccc(F)cc5)CC4)c(=O)c3c2C)cc1 | 14µM* | -85% | -26%
Cc1cccc(N2CCN(S(=O)(=O)c3cc(C(=O)Nc4ccc(Oc5ccccc5)cc4)ccc3F)CC2)c1C | ? | -30% | -19%
CCOC(=O)C1=C(C)NC(C)=C(C(=O)OC)C1c1cccc([N+](=O)[O-])c1 (stereo unspecified) | -14% | -23% | -28%[53.3 µM]
CCOc1ccccc1CNC(=O)c1ccc2nc(N3CCC(C)CC3)sc2c1 | 1.8µM* | -54% | -16%
Cc1cc(S(=O)(=O)Nc2ccc(O)c(Sc3nc4ccccc4s3)c2)ccc1Cl | -10% | -18% | ?
CC(C)NC[C@H](O)COc1ccc(CCOCC2CC2)cc1 | . | . | -3%
Cc1cc(C)cc(-n2c(C)cc(C(=O)C(=O)Nc3ccccc3F)c2C)c1 | 30% | ? | -20%
COc1ccc(NC(=O)c2ccc(-c3nc(CSc4ccccc4)c(C)o3)cc2)cc1OC | ? | -23% | ?
Cc1ccc(NC(=O)n2ncc3c(C)cccc32)c(C)c1 | 56% | 7.1µM* | -3%
Cc1nc2cc(-c3ccccc3)nn2c(C)c1CCC(=O)Nc1ccc(F)cc1F | ? | -79% | -4%
O=S(=O)(Nc1ccc(O)c(Sc2nc3ccccc3s2)c1)c1cc(Cl)ccc1Cl | ? | -20% | 16µM*
COc1ccc(CCNS(=O)(=O)c2ccc(N3CCCCS3(=O)=O)cc2)cc1 | ? | -29% | -16%
CC1OC(OC2C(C)OC(OC3C(OC(=O)C45CCC(C)(C)CC4C4=CCC6C7(C)CCC(OC8OC(C(=O)O)C(O)C(O)C8OC8OC(CO)C(O)C(OC9OC(C)C(O)C(O)C9O)C8O)C(C)(CO)C7CCC6(C)C4(C)CC5)OC(CO)C(O)C3O)C(O)C2O)C(O)C(O)C1O (stereo unspecified) | . | . | 8%[13.5 µM]
CC1=CC(=O)C(C(C)C)=C/C1=N/OC(=O)c1ccccc1C | . | . | -13%
SMILES | HTT promoter inh | HTT-AS act | FH mod
Cc1cc(C(=O)Nc2nc3cccc(Cl)c3n2C2CCCCN(C(=O)/C=C/CN(C)C)C2)ccn1 (stereo unspecified) | . | . | 22%
CC(=O)c1cccc(NS(=O)(=O)c2ccc3c(c2)NC(=O)CC(=O)N3)c1 | -13% | -6% | 2%
Cc1cccc(NC(c2cccc(Cl)c2)c2ccc3cccnc3c2O)n1 (stereo unspecified) | 10µM* | -38% | -9%
CC(=O)OC[C@]12[C@@H](OC(=O)c3ccoc3)C[C@@H]3[C@@H](OC(C)=O)[C@]1(OC3(C)C)[C@@](C)(O)C[C@H](OC(=O)c1ccoc1)[C@@H]2OC(=O)c1ccoc1 | . | . | 2%[20.6 µM]
CC1CCN(c2nc3ccc(C(=O)NCc4ccccc4)cc3s2)CC1 | 0.11µM* | -76% | 2%
Cc1ccc(C(Nc2ccccn2)c2ccc3cccnc3c2O)cc1 (stereo unspecified) | ? | -48% | 14%
CC(=O)Nc1cccc2c1c(Sc1ccc(Cl)cc1)c(C)n2CC(=O)O | . | . | -5%
CC(=O)N[C@H]1[C@H](O[C@H]2CC[C@@]3(C)C(CC[C@]4(C)C3CC=C3C5CC(C)(C)CC[C@]5(C(=O)O)[C@H](O[C@@H]5O[C@H](CO)[C@@H](O)[C@H](O)[C@H]5O)C[C@]34C)C2(C)C)O[C@H](CO[C@@H]2OC[C@H](O)[C@H](O)[C@H]2O[C@@H]2OC[C@@H](O)[C@H](O)[C@H]2O)[C@@H](O)[C@@H]1O (stereo partly specified) | . | . | -8%[20.6 µM]
COC(=O)N[C@@H](C)CNc1nccc(-c2cn(C(C)C)nc2-c2cc(Cl)cc(NS(C)(=O)=O)c2F)n1 | . | . | -4%
Cc1oc(-c2ccc(C(=O)N(C)Cc3ccccc3)cc2)nc1CN1CCc2ccccc21 | 8.9µM* | -52% | -25%
Clc1ccccc1-c1nc(-c2ccncc2)no1 | 30% | ? | -22%[53.3 µM]
O=C(Nc1noc2ccccc12)c1cccc(F)c1 | 67% | 2µM* | -22%
COc1ccc(-c2noc(N3CCC(C(=O)N(C)c4cc(Cl)ccc4OC)CC3)n2)cc1 | ? | -71% | -23%
COc1cc(C2CC(=O)N(Cc3ccc(F)cc3)c3ccccc3S2)cc(OC)c1OC (stereo unspecified) | 14µM* | -62% | -21%
CCOC(=O)c1cc(C)n(CC2CCC(C(=O)Nc3cccc(Cl)c3)CC2)c1C (stereo unspecified) | ? | -17% | -23%
CC(C)C[C@H](CC(=O)NO)C(=O)N[C@H](C(=O)N[C@@H](C)C(=O)NCCN)C(C)(C)C | . | . | 7%[13.5 µM]
Cc1ccc(CN2CCCn3nc(C(=O)NCc4ccc(OC(C)C)cc4)cc3C2=O)cc1 | 18µM* | -23% | 0%
Cc1cc2c(F)c(Oc3ncnn4cc(OCC(C)OC(=O)C(C)N)c(C)c34)ccc2[nH]1 (stereo unspecified) | . | . | -29%
NC1CCN(c2nc3c(cc2F)c(=O)c(C(=O)O)cn3-c2ccc(F)cc2F)C1 (stereo unspecified) | 23% | 2% | 1%[53.3 µM]
CC(=O)c1[nH]c(C)c(C(=O)NCc2ccc(Cl)cc2)c1C | 16µM* | -50% | 6%
CCOC(=O)c1[nH]c(C)c(C(=O)NCc2ccc(F)cc2)c1C | -37% | 0% | 7%
O=C(NCc1ccccc1)c1cc2sccc2n1Cc1ccc(Cl)cc1 | -7% | -13% | -1%
CCC[C@@H]1C[C@@H](C(=O)N[C@H](C(C)Cl)[C@H]2O[C@H](SC)[C@H](O)[C@@H](O)[C@H]2O)N(C)C1 (stereo partly specified) | . | . | 22%
COc1c2c(cc3c1-c1c(cc4c(c1OC)OCO4)CC(C)C(C)C3)OCO2 (stereo unspecified) | . | . | -8%[53.3 µM]
NNCCc1ccccc1 | -7% | 4µM*! | -8%[53.3 µM]
C=C(F)c1sc(CNCCCNc2cc(=O)c3ccccc3[nH]2)c(C)c1Br | . | . | 2%
Cc1nn(C(C)C(=O)N2CCN(c3ccc(Cl)cc3)CC2)c(=O)c2cc3occc3n12 (stereo unspecified) | 25µM* | -56% | -24%

Screens: PubChem BioAssay, National Center for Advancing Translational Sciences (NCATS)
